# Reference: PubChem BioAssay (EPA / NIEHS)
# Results filed as inconclusive are left out. Calls of active or inactive are those of the source. Rule for the calls, unless noted: active = hit-call score of the fitted dose curve at least 0.9, where 1 is the maximum; inconclusive = response in the unintended direction; inactive = score below 0.9.
# Tests used:
# [1] = target: Estrogen receptor (Homo sapiens) (UniProt P03372); test: OT_ER_ERaERa_1440: Odyssey Thera (OT) 24-hour HEK293T Protein-Complementation Assay for Estrogen Receptor-alpha/-alpha Homodimer (AID 2283349);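 note: hits raise fluorescence above DMSO for agonists and antagonists alike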
# Method in brief: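 Readout is the rise in mean fluorescence from reporter fragment complementation when ERα LBD (aa 310-547) units dimerize in HEK293T cells. Measured 24 h after dosing and analysed as increase over DMSO control.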
# [2] = target: Estrogen receptor (Homo sapiens) (UniProt P03372); test: OT_ER_ERaERa_0480: Odyssey Thera (OT) 8-hour HEK293T Protein-Complementation Assay for Estrogen Receptor-alpha/-alpha Homodimer (AID 2283351);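 note: rise in fluorescence from reassembled reporter fragments on ERα LBD homodimer in nucleus or whole cell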
# Method in brief: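 The readout is complementation of fragments fused to the human ER alpha ligand-binding domain (aa 310-547), stably expressed in HEK293T cells. After 8 h of exposure, the increase in nuclear/cytoplasmic fluorescence was measured by laser scanning cytometry and fitted relative to DMSO.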
# [3] = target: T1, Estrogen receptor (Homo sapiens) + Estrogen receptor beta (Homo sapiens) (UniProt P03372+Q92731); test: OT_ER_ERaERb_0480: Odyssey Thera (OT) 8-hour HEK293T Protein-Complementation Assay for Estrogen Receptor-alpha/-beta Heterodimer (AID 2283352)
# Method in brief: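 Fluorescence intensity readout from a protein-fragment complementation reporter in HEK293T; ER-alpha/ER-beta LBD heterodimer. Dosing 8 h. Gain-of-signal fit relative to DMSO negative control; laser scanning cytometry of whole-well cell population.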
# [4] = target: T1, Estrogen receptor (Homo sapiens) + Estrogen receptor beta (Homo sapiens); test: OT_ER_ERaERb_1440: Odyssey Thera (OT) 24-hour HEK293T Protein-Complementation Assay for Estrogen Receptor-alpha/-beta Homodimer (AID 2283356);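 note: heteromer of ER alpha and ER beta binding domains; hits raise reporter fluorescence and both agonists and antagonists give an increase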
# Method in brief: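 Readout: mean fluorescence intensity in nucleus (agonists) or nucleus plus cytoplasm (antagonists), read by laser scanning cytometer after 24 h compound exposure of HEK293T cells carrying ERα/ERβ LBD fragment-complementation constructs; DMSO baseline.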
# [5] = target: Estrogen receptor beta (Homo sapiens) (UniProt Q92731); test: OT_ER_ERbERb_0480: Odyssey Thera (OT) 8-hour HEK293T Protein-Complementation Assay for Estrogen Receptor-beta/-beta Homodimer (AID 2283357);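 note: active means signal gain over DMSO baseline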
# Method in brief: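 Readout: increase in mean fluorescence intensity (nucleus for agonists; nucleus plus cytoplasm for antagonists) relative to DMSO, from a reporter-fragment complementation of human ER-beta LBD homodimer in HEK293T cells dosed 8 hours.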
# [6] = target: Estrogen receptor (Homo sapiens) (UniProt P03372); test: OT_ERa_GFPERaERE_0480: Odyssey Thera (OT) 8-hour HeLa Transcription Induction Assay for Estrogen Receptor (AID 2283381; active = hit-call score of the fitted dose curve at least 0.9, where 1 is the maximum; inactive = score below 0.9)
# Method in brief: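 HeLa cells expressing GFP reporter under estrogen response element, imaged 8 h after dosing. GFP induction quantified by high-content fluorescence microscopy image analysis; gain of signal fitted versus DMSO.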
# [7] = target: Estrogen receptor (Homo sapiens) (UniProt P03372); test: OT_ERa_GFPERaERE_0120: Odyssey Thera (OT) 2-hour HeLa Transcription Induction Assay for Estrogen Receptor (AID 2283382)
# Method in brief: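 HeLa cells were dosed for 2 h, then GFP reporter induction was quantified by fluorescence microscopy with high-content image analysis. Gain of signal fitted against DMSO baseline.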
# [8] = target: Retinoic acid receptor RXR-alpha (Homo sapiens) (UniProt P19793); test: OT_NURR1_NURR1RXRa_0480: Odyssey Thera (OT) 8-hour HEK293T Protein Complementation Assay for Nurr1/retinoid X receptor (RXR) (AID 2283385)
# Method in brief: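 HEK293T cells expressing Nurr1 and RXRα fused to reporter fragments (protein-fragment complementation); fluorescence measured 8 h after dosing. Gain of signal fitted relative to DMSO.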
# [9] = target: Retinoic acid receptor RXR-alpha (Homo sapiens) (UniProt P19793); test: OT_NURR1_NURR1RXRa_1440: Odyssey Thera (OT) 24-hour HEK293T Protein Complementation Assay for Nurr1/retinoid X receptor (RXR) (AID 2283386)
# Method in brief: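 HEK293T protein-fragment complementation of Nurr1 and RXRα fused to reporter fragments; compounds 24 h. Fluorescence gain from reconstituted reporter fitted versus DMSO.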
# [10] = target: Peroxisome proliferator-activated receptor gamma (Homo sapiens) (UniProt P37231); test: OT_PPARg_PPARgSRC1_0480: Odyssey Thera (OT) 8-hour Protein-Complementation Assay for Peroxisome Proliferator-activated Receptor Gamma / SRC-1 Co-activator (AID 2283387);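 note: nuclear to cytoplasmic split Venus YFP fluorescence ratio reporting PPARg SRC-1 interaction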
# Method in brief: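 Split-YFP (IFP1/IFP2) PPARg/SRC-1 reporter, HEK293T, 37 °C, 5% CO2; 8 h compound; formaldehyde fix + Draq5; high-content imaging, N/C ratio, ≥350 cells/image, positive direction vs DMSO.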
# [11] = target: Peroxisome proliferator-activated receptor gamma (Homo sapiens) (UniProt P37231); test: OT_PPARg_PPARgSRC1_1440: Odyssey Thera (OT) 24-hour Protein-Complementation Assay for Peroxisome Proliferator-activated Receptor Gamma/ SRC-1 Co-activator (AID 2283388);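 note: nuclear to cytoplasmic ratio of reconstituted Venus YFP fluorescence in fixed imaged cells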
# Method in brief: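 Readout: nuclear-to-cytoplasmic 488 nm fluorescence ratio, ≥350 cells per image, 8 images per well, after 24 h compound exposure of HEK293T expressing PPARg/SRC-1 split-YFP fusions. Activity fitted in positive direction against DMSO.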
# [12] = read-out: Fatty acid synthase (Homo sapiens) (UniProt P49327); test: LTEA_HepaRG_FASN: Life Technologies and Expression Analysis (LTEA) Assay for Fatty Acid Synthase (FASN) using HepaRG (AID 2283448; active = hit-call score of the fitted dose curve at least 0.9, where 1 is the maximum; inactive = score below 0.9); settings: mRNA level, 48 h; actives raise or lower the signal
# Method in brief: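 Differentiated HepaRG cells in serum-free induction medium exposed 48 h in duplicate to eight half-log concentrations, top 100 uM, 0.5% DMSO. FASN mRNA by qRT-PCR normalised to ACTB, GAPDH, POLR2A; bidirectional fit versus DMSO.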
# [13] = read-out: Cyclin D2 (CCND2), CCND2 (gene 894); test: LTEA_HepaRG_CCND2: Life Technologies and Expression Analysis (LTEA) Assay for Cyclin D2 (CCND2) using HepaRG (AID 2283449; active = hit-call score of the fitted dose curve at least 0.9, where 1 is the maximum; inactive = score below 0.9;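 note: CCND2 transcript measured by TaqMan qRT-PCR and normalised to three housekeeping genes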); settings: mRNA level, 48 h; actives raise or lower the signal
# Method in brief: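 Differentiated human HepaRG cells were exposed for 48 h in serum-free induction medium to eight half-log concentrations topping at 100 uM (0.5% DMSO vehicle). CCND2 mRNA was quantified by TaqMan qRT-PCR, normalised to ACTB, GAPDH and POLR2A, and fitted bidirectionally against DMSO.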
# [14] = read-out: Cyclin Dependent Kinase Inhibitor 1A (CDKN1A), CDKN1A (gene 1026); test: LTEA_HepaRG_CDKN1A: Life Technologies and Expression Analysis (LTEA) Assay for Cyclin Dependent Kinase Inhibitor 1A (CDKN1A) using HepaRG (AID 2283450; active = hit-call score of the fitted dose curve at least 0.9, where 1 is the maximum; inactive = score below 0.9); settings: mRNA level, 48 h; actives raise or lower the signal
# Method in brief: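 HepaRG, 48 h dosing, 8-pt half-log series from 100 uM top, 0.5% DMSO vehicle, duplicates. Readout: TaqMan qRT-PCR of CDKN1A transcript, housekeeping-normalized (ACTB, GAPDH, POLR2A). Up/down curve fit relative to DMSO.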
# [15] = read-out: Cyclin D1 (CCND1), CCND1 (gene 595); test: LTEA_HepaRG_CCND1: Life Technologies and Expression Analysis (LTEA) Assay for Cyclin D1 (CCND1) using HepaRG (AID 2283451; active = hit-call score of the fitted dose curve at least 0.9, where 1 is the maximum; inactive = score below 0.9); settings: mRNA level, 48 h; actives raise or lower the signal
# Method in brief: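 qRT-PCR (Fluidigm 96.96 array) read-out of transcript level, housekeeping-normalized (ACTB/GAPDH/POLR2A). HepaRG cells, 48 h chemical exposure, 8-point half-log series from 100 uM, 0.5% DMSO vehicle; gain or loss relative to DMSO baseline.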
# [16] = read-out: catalase (CAT), CAT (gene 847); test: LTEA_HepaRG_CAT: Life Technologies and Expression Analysis (LTEA) Assay for catalase (CAT) using HepaRG (AID 2283452; active = hit-call score of the fitted dose curve at least 0.9, where 1 is the maximum; inactive = score below 0.9); settings: mRNA level, 48 h; actives raise or lower the signal
# Method in brief: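 Differentiated HepaRG cells in serum-free induction medium were dosed 48 h in duplicate, eight half-log concentrations from 100 uM in 0.5% DMSO. Transcript measured by TaqMan qRT-PCR, normalised to ACTB/GAPDH/POLR2A, fitted bidirectionally against DMSO.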
# [17] = read-out: flavin-containing dimethylaniline monooxygenases 3 (FMO3), FMO3 (gene 2328); test: LTEA_HepaRG_FMO3: Life Technologies and Expression Analysis (LTEA) Assay for flavin-containing dimethylaniline monooxygenases 3 (FMO3) using HepaRG (AID 2283453; active = hit-call score of the fitted dose curve at least 0.9, where 1 is the maximum; inactive = score below 0.9); settings: mRNA level, 48 h; actives raise or lower the signal
# Method in brief: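 Differentiated HepaRG cells in serum-free induction medium, exposed 48 h in duplicate to 8 half-log concentrations up to 100 uM in 0.5% DMSO. FMO3 mRNA by qRT-PCR, normalized to ACTB, GAPDH, POLR2A; bidirectional fit vs DMSO.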
# [18] = read-out: Cytochrome P450 (CYP1A1), CYP1A1 (gene 1543); test: LTEA_HepaRG_CYP1A1: Life Technologies and Expression Analysis (LTEA) Assay for Cytochrome P450 (CYP1A1) using HepaRG (AID 2283454; active = hit-call score of the fitted dose curve at least 0.9, where 1 is the maximum; inactive = score below 0.9); settings: mRNA level, 48 h; actives raise or lower the signal
# Method in brief: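 qRT-PCR read-out: CYP1A1 transcript normalized to three housekeeping genes, fitted bidirectionally against 0.5% DMSO vehicle baseline. Human HepaRG cells, 48 h chemical exposure, 8-point half-log series topping at 100 uM.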
# Chain of Peroxisome proliferator-activated receptor gamma (Homo sapiens) (P37231 whole entry, looked up, the tested form may be a part): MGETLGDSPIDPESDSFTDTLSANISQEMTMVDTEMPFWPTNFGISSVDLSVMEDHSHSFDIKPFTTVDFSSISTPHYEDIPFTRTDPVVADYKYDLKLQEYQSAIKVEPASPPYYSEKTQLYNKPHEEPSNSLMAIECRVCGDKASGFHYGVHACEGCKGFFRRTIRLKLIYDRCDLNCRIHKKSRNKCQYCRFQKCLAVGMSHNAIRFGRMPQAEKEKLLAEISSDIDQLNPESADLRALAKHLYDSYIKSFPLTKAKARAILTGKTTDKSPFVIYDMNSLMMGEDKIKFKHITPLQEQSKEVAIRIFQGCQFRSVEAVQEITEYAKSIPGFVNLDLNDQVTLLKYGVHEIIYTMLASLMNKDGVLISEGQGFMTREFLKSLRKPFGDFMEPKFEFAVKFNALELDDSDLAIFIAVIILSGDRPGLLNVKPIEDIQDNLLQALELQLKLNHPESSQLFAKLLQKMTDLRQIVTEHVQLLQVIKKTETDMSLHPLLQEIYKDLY
# Chain of Estrogen receptor (Homo sapiens) (P03372 whole entry, looked up, the tested form may be a part): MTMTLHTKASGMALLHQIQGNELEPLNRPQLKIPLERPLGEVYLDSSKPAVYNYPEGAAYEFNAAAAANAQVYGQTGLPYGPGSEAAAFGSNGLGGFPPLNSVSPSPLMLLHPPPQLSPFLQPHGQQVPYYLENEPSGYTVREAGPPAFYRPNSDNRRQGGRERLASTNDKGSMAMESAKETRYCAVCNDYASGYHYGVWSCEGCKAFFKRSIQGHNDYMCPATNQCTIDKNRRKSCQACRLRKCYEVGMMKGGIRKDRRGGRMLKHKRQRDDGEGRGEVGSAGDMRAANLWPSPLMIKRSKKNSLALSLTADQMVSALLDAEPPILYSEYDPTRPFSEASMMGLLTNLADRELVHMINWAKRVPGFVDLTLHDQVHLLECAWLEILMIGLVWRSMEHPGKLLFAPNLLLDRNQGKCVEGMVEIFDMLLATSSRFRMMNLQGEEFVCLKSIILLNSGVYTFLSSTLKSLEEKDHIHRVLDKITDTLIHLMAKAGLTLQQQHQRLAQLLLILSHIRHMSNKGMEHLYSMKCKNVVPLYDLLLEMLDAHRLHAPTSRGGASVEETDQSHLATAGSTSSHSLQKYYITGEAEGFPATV
# Chain of Retinoic acid receptor RXR-alpha (Homo sapiens) (P19793 whole entry, looked up, the tested form may be a part): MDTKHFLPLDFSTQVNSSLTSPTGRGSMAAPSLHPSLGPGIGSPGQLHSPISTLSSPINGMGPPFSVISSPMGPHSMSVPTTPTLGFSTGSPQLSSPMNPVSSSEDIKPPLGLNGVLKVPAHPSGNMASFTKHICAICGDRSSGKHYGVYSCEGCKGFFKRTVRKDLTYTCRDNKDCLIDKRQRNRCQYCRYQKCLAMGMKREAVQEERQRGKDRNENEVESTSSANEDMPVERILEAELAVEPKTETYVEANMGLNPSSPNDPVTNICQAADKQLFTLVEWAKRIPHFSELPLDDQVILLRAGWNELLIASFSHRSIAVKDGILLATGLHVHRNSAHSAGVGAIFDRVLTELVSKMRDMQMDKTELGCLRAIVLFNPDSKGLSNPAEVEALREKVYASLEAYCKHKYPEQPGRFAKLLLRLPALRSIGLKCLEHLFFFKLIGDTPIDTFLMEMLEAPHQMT
# T1 sequence (P03372 whole entry, looked up, the tested form may be a part): as the sequence (P03372 whole entry, looked up, the tested form may be a part) above
# T1 sequence (Q92731 whole entry, looked up, the tested form may be a part): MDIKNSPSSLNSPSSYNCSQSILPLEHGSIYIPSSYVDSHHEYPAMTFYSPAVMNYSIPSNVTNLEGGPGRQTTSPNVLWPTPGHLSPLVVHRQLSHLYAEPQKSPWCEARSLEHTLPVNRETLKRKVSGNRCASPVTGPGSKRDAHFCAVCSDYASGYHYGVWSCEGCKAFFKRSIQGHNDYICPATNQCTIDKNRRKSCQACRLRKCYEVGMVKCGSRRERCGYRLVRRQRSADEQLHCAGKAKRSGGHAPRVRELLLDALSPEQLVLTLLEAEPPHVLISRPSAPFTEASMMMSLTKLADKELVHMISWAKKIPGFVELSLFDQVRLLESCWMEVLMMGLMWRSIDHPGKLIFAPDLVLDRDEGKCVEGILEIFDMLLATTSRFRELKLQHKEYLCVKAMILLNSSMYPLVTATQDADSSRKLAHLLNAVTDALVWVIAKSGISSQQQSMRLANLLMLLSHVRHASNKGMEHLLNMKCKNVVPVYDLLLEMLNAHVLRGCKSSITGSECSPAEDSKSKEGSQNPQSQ
# Chain of Fatty acid synthase (Homo sapiens) (P49327 whole entry, looked up): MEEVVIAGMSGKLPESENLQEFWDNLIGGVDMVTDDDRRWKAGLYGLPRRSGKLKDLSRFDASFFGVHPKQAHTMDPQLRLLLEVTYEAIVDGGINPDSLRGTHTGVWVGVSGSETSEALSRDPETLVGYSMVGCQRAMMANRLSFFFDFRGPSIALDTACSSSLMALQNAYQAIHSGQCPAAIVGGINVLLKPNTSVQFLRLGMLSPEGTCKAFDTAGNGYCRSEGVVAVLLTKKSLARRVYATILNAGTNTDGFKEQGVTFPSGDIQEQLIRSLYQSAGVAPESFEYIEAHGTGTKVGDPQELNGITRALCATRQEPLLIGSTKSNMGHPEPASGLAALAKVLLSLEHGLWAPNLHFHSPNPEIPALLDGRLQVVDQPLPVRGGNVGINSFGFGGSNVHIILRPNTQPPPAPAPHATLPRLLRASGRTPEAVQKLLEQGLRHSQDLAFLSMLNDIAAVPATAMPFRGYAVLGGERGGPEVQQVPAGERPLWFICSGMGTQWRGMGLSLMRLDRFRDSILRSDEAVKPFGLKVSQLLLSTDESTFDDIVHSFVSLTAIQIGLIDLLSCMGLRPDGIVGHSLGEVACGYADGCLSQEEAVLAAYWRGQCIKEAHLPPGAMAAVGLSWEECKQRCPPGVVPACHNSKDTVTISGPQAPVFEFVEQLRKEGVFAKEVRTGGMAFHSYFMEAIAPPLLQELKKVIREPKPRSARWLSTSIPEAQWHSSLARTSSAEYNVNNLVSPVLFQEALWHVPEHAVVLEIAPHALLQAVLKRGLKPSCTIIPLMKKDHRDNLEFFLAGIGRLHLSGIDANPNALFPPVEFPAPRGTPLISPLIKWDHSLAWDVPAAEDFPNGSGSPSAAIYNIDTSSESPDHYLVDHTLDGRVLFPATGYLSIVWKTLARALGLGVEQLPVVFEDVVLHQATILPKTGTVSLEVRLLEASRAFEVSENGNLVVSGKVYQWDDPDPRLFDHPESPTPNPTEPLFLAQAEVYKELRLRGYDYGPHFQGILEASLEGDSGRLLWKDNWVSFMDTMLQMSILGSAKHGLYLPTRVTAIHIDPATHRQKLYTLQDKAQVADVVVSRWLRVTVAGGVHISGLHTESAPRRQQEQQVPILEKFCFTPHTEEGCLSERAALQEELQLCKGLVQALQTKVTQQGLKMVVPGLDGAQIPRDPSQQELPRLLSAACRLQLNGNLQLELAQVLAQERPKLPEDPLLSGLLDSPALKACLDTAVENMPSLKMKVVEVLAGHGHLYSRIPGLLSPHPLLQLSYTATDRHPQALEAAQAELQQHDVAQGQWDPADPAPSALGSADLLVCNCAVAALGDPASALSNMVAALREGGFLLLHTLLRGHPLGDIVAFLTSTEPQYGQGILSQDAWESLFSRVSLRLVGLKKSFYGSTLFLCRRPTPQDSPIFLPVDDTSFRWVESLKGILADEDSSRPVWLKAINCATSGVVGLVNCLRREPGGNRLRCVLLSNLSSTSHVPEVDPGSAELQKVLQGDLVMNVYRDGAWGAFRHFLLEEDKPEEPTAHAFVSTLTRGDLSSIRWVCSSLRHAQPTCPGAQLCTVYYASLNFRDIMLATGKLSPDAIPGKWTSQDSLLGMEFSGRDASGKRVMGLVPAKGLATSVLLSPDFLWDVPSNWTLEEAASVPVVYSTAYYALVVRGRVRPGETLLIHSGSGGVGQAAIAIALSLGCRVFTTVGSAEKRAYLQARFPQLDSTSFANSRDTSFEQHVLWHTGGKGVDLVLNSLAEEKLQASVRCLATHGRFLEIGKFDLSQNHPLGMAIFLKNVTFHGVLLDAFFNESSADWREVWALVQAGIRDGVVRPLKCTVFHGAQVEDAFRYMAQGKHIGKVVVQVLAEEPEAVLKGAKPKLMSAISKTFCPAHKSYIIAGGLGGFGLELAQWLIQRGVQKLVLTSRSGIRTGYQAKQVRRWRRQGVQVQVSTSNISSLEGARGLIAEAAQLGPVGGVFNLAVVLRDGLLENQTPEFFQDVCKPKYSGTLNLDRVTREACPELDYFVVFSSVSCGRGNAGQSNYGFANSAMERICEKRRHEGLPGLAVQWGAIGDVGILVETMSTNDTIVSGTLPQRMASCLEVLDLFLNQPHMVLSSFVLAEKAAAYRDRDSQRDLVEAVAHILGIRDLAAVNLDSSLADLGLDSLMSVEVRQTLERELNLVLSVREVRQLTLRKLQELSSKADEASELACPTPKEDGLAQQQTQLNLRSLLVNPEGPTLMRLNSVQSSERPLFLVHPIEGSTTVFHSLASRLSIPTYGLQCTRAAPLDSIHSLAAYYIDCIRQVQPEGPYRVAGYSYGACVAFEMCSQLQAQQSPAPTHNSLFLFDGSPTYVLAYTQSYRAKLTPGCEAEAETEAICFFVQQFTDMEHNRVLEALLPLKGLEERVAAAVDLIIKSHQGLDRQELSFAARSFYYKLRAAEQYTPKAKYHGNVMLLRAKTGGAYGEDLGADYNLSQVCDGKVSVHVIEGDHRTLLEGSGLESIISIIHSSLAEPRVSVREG
# Chain of Estrogen receptor beta (Homo sapiens) (Q92731 whole entry, looked up, the tested form may be a part): as the sequence (Q92731 whole entry, looked up, the tested form may be a part) above
smiles,measurement,setting,value
c1cc[n+]2c(c1)-c1cccc[n+]1CC2,outcome,[1],inactive
same,outcome,[2],inactive
same,outcome,[3],inactive
same,outcome,[4],inactive
same,outcome,[5],inactive
same,outcome,[6],inactive
same,outcome,[7],inactive
same,outcome,[8],inactive
same,outcome,[9],inactive
same,outcome,[10],inactive
same,outcome,[11],inactive
same,outcome,[12],inactive
same,outcome,[13],inactive
same,outcome,[14],inactive
same,outcome,[15],inactive
same,outcome,[16],inactive
same,outcome,[17],inactive
same,AC50,[18],22.4 µM (active)
